Test results from the antibiotic and cytotoxicity screens of Wong et al. (2023).
Screen size: about 39,000 compounds; about 3,300 (8.5%) were called active. The sample as a whole holds a higher share of actives than the screen did.

test system: HepG2; assay: cytotoxicity call (relative viability < 0.9); conditions: 10 µM

Compound | cytotoxicity call
C[C@H](CO)N1C[C@H](C)[C@H](CN(C)C(=O)NC2CCCCC2)OCCCC[C@H](C)Oc2ccc(NC(=O)Nc3ccc(F)cc3)cc2C1=O | inactive
Cc1cnc(CNC(=O)c2c(=O)c3ccc(N4CCCN(C)CC4)nc3n3c2sc2ccccc23)cn1 | inactive
C[C@@H]1CN([C@@H](C)CO)C(=O)Cc2cc(NC(=O)Cc3ccccc3)ccc2O[C@H]1CN(C)Cc1ccc(-c2ccccc2)cc1 | inactive
CO[C@H]1CN(C)C(=O)c2ccc(NC(=O)Nc3cccc(Cl)c3)cc2OC[C@@H](C)N(C(=O)Nc2c(C)noc2C)C[C@H]1C | inactive
C[C@@H]1CN([C@H](C)CO)C(=O)c2cc(NC(=O)Nc3ccc(F)cc3)ccc2O[C@@H](C)CCCCO[C@H]1CN(C)Cc1ccccc1 | active
C[C@H]1CCCCO[C@H](CN(C)Cc2ccccc2)[C@@H](C)CN([C@@H](C)CO)C(=O)c2cc(NC(=O)Nc3ccccc3)ccc2O1 | inactive
[O-][n+]1onc2c1CCc1c-2nn(-c2ccccc2)[n+]1[O-] | inactive
Cc1noc(C)c1NC(=O)N(C)C[C@@H]1Oc2ccc(NC(=O)Nc3cccc4ccccc34)cc2C(=O)N([C@H](C)CO)C[C@@H]1C | inactive
CCOC(=O)c1c(C)cc(O)cc1O | inactive
COc1ccc(NC(=O)Nc2ccc3c(c2)C(=O)N([C@H](C)CO)C[C@H](C)[C@@H](CN(C)Cc2ccc(C(F)(F)F)cc2)O3)cc1 | inactive
COc1ccc([Si](C)(C)[C@@H]2[C@@H](CC(=O)N3Cc4ccccc4C[C@H]3CO)O[C@]3(C(=O)N(C)c4c(Br)cc(C)cc43)[C@H]2C)cc1 | inactive
C[C@H](O)C#Cc1ccc2c(c1)O[C@H](CN(C)C(=O)CN(C)C)[C@@H](C)CN([C@H](C)CO)S2(=O)=O | inactive
O=C(O[C@@H]1O[C@H]2COC(=O)c3cc(O)c(O)c(O)c3-c3c(cc(O)c(O)c3O)C(=O)O[C@@H]([C@H]1O)[C@@H]2OC(=O)c1cc(O)c(O)c(O)c1-c1c(C(=O)O)cc(O)c(O)c1O)c1cc(O)c(O)c(O)c1 | active
O=C(C[C@@H]1CC=CCCC(=O)OC[C@@H](Cc2c[nH]c3ccccc23)NC1=O)N[C@H](CO)Cc1ccccc1 | inactive
C[C@H]1CCCCO[C@@H](CN(C)Cc2ccncc2)[C@@H](C)CN([C@@H](C)CO)C(=O)c2cc(NC(=O)Nc3cccc4ccccc34)ccc2O1 | inactive
C[C@@H]1CN([C@@H](C)CO)C(=O)c2cc(NC(=O)Nc3ccc(F)cc3)ccc2O[C@@H]1CN(C)Cc1ccc(C(F)(F)F)cc1 | active
C[C@@H]1CCCCO[C@@H](CN(C)C(=O)Nc2ccccc2)[C@H](C)CN([C@@H](C)CO)C(=O)c2cc(NS(=O)(=O)c3ccc(F)cc3)ccc2O1 | inactive
C[C@H]1C/C(=C\N(C)C)C(=O)C1=O | active
C[C@@H]1CCCCO[C@@H](CN(C)S(=O)(=O)c2ccc(Cl)cc2)[C@H](C)CN([C@@H](C)CO)C(=O)c2cc(NC(=O)Cc3ccccc3)ccc2O1 | inactive
O=C(Nc1ncc(SCCN2CCCC2)s1)[C@]1(c2ccc(S(=O)(=O)C3CC3)cc2)C[C@H]1C1CCCCC1 | active
C[C@H](CO)N1C[C@H](C)[C@H](CN(C)Cc2ccccc2)OCCCC[C@H](C)Oc2ccc(NC(=O)NC3CCCCC3)cc2C1=O | inactive
CNC1CCC(c2ccc(Cl)c(Cl)c2)c2ccccc21.Cl (centres undefined) | active
Cc1noc(C)c1S(=O)(=O)Nc1ccc2c(c1)CC(=O)N([C@H](C)CO)C[C@@H](C)[C@H](CN(C)C(=O)Nc1ccccc1)O2 | inactive

Compound | cytotoxicity call
C[C@@H]1CCCCO[C@H](CN(C)S(=O)(=O)c2cccs2)[C@@H](C)CN([C@H](C)CO)C(=O)c2cc(NC(=O)Nc3cccc4ccccc34)ccc2O1 | inactive
Cn1c(=O)c2c(nc(N3CCNCC3)n2CC(=O)c2ccc(Cl)cc2)n(C)c1=O | inactive
Cc1ccc(S(=O)(=O)Nc2ccc3c(c2)C(=O)N([C@@H](C)CO)C[C@H](C)[C@@H](CN(C)Cc2ccc4c(c2)OCO4)OCCCC[C@@H](C)O3)cc1 | inactive
COc1ccc(S(=O)(=O)Nc2ccc3c(c2)CC(=O)N([C@@H](C)CO)C[C@H](C)[C@H](CN(C)Cc2ccc(-c4ccccc4)cc2)O3)cc1 | active
CC(C)NC(=O)Nc1cccc2c1O[C@H](CN(C)S(=O)(=O)c1ccc(Cl)cc1)[C@H](C)CN([C@@H](C)CO)C2=O | inactive
C[C@@H]1CCCCO[C@H](CN(C)Cc2ccccc2)[C@H](C)CN([C@@H](C)CO)C(=O)c2cc(NC(=O)Nc3ccc(C(F)(F)F)cc3)ccc2O1 | active
COCC(=O)Nc1ccc2c(c1)C(=O)N(C)[C@@H]1CC[C@H](CC(=O)NC3Cc4ccccc4C3)O[C@H]1CO2 | inactive
Cc1noc(C)c1NC(=O)Nc1ccc2c(c1)C(=O)N([C@H](C)CO)C[C@H](C)[C@@H](CN(C)C(=O)Nc1cccc3ccccc13)OCCCC[C@H](C)O2 | inactive
CCS(=O)(=O)N(C)C[C@H]1OCc2ccccc2-c2c(n(C)c3ccccc23)C(=O)N([C@H](C)CO)C[C@H]1C | inactive
COc1ccc(CCNC(=O)[C@@H]2c3ccccc3C(=O)N(CC34CC5CC(CC(C5)C3)C4)[C@H]2c2ccc(CO)cc2)cc1 | inactive
Cc1noc(C)c1NC(=O)Nc1ccc2c(c1)C(=O)N([C@H](C)CO)C[C@H](C)[C@@H](CN(C)C(=O)Nc1ccccc1)OCCCC[C@@H](C)O2 | inactive
O=C(N/N=C/[C@H](O)[C@@H](O)[C@H](O)CO)c1ccccc1O | inactive
Cc1noc(C)c1S(=O)(=O)Nc1ccc2c(c1)C(=O)N([C@@H](C)CO)C[C@@H](C)[C@@H](CN(C)Cc1ccc(C(=O)Nc3ccccc3N)cc1)OCCCC[C@H](C)O2 | inactive
COc1cccc2c1C(=O)c1c(O)c3c(c(O)c1C2=O)CC(O)(C(=O)CO)CC3OC1CC(N)C(O)C(C)O1 (centres undefined) [listing 1 of 2 here] | active
C[C@@H]1CN([C@H](C)CO)S(=O)(=O)c2ccc(C#Cc3cccnc3)cc2O[C@@H]1CN(C)C(=O)Nc1ccc2c(c1)OCO2 | inactive
COc1ccc2c3c(n(c2c1)C)[C@@H](CO)N(Cc1cc(cc(c1)OC)OC)C[C@]13CCN(CC1)S(=O)(=O)c1cn(cn1)C | inactive
C[C@@H]1CCCCO[C@@H](CN(C)C(=O)CCCN(C)C)[C@H](C)CN([C@@H](C)CO)C(=O)c2cc(NS(=O)(=O)c3cn(C)cn3)ccc2O1 | inactive
CC(C)NC(=O)Nc1ccc2c(c1)C(=O)N([C@H](C)CO)C[C@H](C)[C@H](CN(C)Cc1ccccc1)OCCCC[C@H](C)O2 | inactive
COc1cc2c(Oc3ccc(NC(=O)C4(C(=O)Nc5ccc(F)cc5)CC4)cc3F)ccnc2cc1OCCCN1CCOCC1 | active
C[C@@H]1CCCCO[C@@H](CN(C)CC2CCCCC2)[C@@H](C)CN([C@H](C)CO)C(=O)c2cc(NC(=O)Cc3ccccc3)ccc2O1 | inactive
CCSC1=C(C#N)C(=O)N[C@@H](CO)S1 | inactive
CC(C)=CCC/C(C)=C/CO | inactive
Nc1ccc(S(=O)(=O)c2ccc(N)cc2)cc1 | inactive

Compound | cytotoxicity call
O=C1CN(S(=O)(=O)Cc2ccccc2)C[C@H]2[C@H](c3ccc(C#Cc4cccc(F)c4)cc3)[C@H](CO)N12 | active
COc1cccc2c1C(=O)c1c(O)c3c(c(O)c1C2=O)CC(O)(C(=O)CO)CC3OC1CC(N)C(O)C(C)O1 (centres undefined) [listing 2 of 2 here] | active
COc1ccc(S(=O)(=O)Nc2ccc3c(c2)C(=O)N([C@H](C)CO)C[C@@H](C)[C@H](CN(C)C(=O)Nc2cccc4ccccc24)O3)cc1 | inactive
COCC(=O)Nc1ccc2c(c1)C(=O)N(C)[C@@H]1CC[C@H](CC(=O)NCc3ccc(OC)cc3)O[C@H]1CO2 | inactive
COCCOC(=O)N1C(=O)[C@@]2(c3cc(C#CC4(O)CCCCCC4)ccc31)[C@H](C(=O)N1CCCCCCC1)[C@H]1C(=O)O[C@H](c3ccccc3)[C@H](c3ccccc3)N1[C@@H]2c1ccc(OCCO)cc1 | active
C[C@@H]1CN([C@H](C)CO)C(=O)c2cc(NC(=O)Nc3ccccc3)ccc2O[C@@H](C)CCCCO[C@@H]1CN(C)S(=O)(=O)c1ccccc1 | inactive
C[C@H]1CN([C@@H](C)CO)C(=O)c2cc(NC(=O)Nc3cccc4ccccc34)ccc2O[C@H]1CN(C)S(=O)(=O)c1ccccc1 | inactive
C[C@@H]1CN([C@@H](C)CO)C(=O)c2c(c3ccccc3n2C)-c2ccccc2CO[C@@H]1CN(C)Cc1ccccc1 | inactive
CC(C)NC(=O)N[C@H]1C=C[C@@H](CC(=O)NCCCN(C)C)O[C@@H]1CO | inactive
C[C@@H]1CCCCO[C@@H](CN(C)Cc2ccc3c(c2)OCO3)[C@@H](C)CN([C@@H](C)CO)C(=O)c2cc(NC(=O)Nc3cccc4ccccc34)ccc2O1 | inactive
C=CC[C@@H](CC(=O)N[C@@H](CO)Cc1ccccc1)C(=O)NC[C@H](OC(=O)[C@@H](CC=C)Cc1ccc(F)cc1)c1ccccc1 | inactive
Cc1ccc(S(=O)(=O)N[C@H]2CC[C@@H](CC(=O)NCc3ccc(Cl)c(Cl)c3)O[C@@H]2CO)cc1 | inactive
COCCNC(=O)C[C@H]1CC[C@H]2[C@H](COc3ccc(NC(=O)Nc4cccc(F)c4)cc3C(=O)N2C)O1 | inactive
O=C(C[C@H]1CC[C@@H]2[C@H](COC[C@H](O)CN2C(=O)Nc2cccc(F)c2)O1)NCc1ccccc1Cl | inactive
COc1ccc(CN(C)C[C@H]2Oc3ccc(NC(=O)Nc4ccc(C(F)(F)F)cc4)cc3CC(=O)N([C@@H](C)CO)C[C@@H]2C)cc1 | active
C[C@@H]1CN([C@@H](C)CO)S(=O)(=O)c2ccc(C#Cc3ccccc3F)cc2O[C@H]1CN(C)CC1CC1 | inactive
C[C@@H]1CN([C@H](C)CO)C(=O)Cc2cc(NS(=O)(=O)c3ccc(F)cc3)ccc2O[C@@H]1CN(C)C(=O)Nc1cccc2ccccc12 | inactive
C[C@@H]1CCCCO[C@@H](CN(C)C(=O)NC2CCCCC2)[C@H](C)CN([C@H](C)CO)C(=O)c2cc(NS(=O)(=O)c3ccc(F)cc3)ccc2O1 | inactive
CC(C)NC(=O)Nc1ccc2c(c1)CC(=O)N([C@@H](C)CO)C[C@H](C)[C@H](CN(C)S(=O)(=O)c1ccc(Cl)cc1)O2 | inactive
Cc1noc(C)c1NC(=O)Nc1ccc2c(c1)CC(=O)N([C@H](C)CO)C[C@@H](C)[C@@H](CN(C)Cc1ccc(C(F)(F)F)cc1)O2 | inactive
COc1ccc(CN(C)C[C@H]2OCCCC[C@@H](C)Oc3ccc(NC(=O)Nc4ccc(C(F)(F)F)cc4)cc3C(=O)N([C@H](C)CO)C[C@H]2C)cc1 | active
C[C@@H]1CN([C@H](C)CO)C(=O)c2cc(NC(=O)CCC(F)(F)F)ccc2O[C@H]1CN(C)Cc1ccc(-c2ccccc2)cc1 | active
COc1ccc([Si](C)(C)[C@H]2[C@H](CCO)O[C@@]3(C(=O)N(Cc4ccccc4)c4ccc(N5CCCCC5=O)cc43)[C@@H]2C)cc1 | inactive
